Sampled rows, rich in hits. Any-hit rate of the full collection: about 0.65%.
Vc quorum ag – induces V. cholerae light production without autoinducers; hit rate 0.16% among 350,000; AID 588436; activation, % at 18.7 µM; V. cholerae BH1578 lux reporter, luminescence, 6 h; in the data active means activation mostly above about 9.7%, no sharp cut-off
Y pestis TopoI – Y. pestis Topo-I inhibition via cleavage products. AID 504884. hit rate 0.064% among 360,000. activity, % at 10 µM. Y. pestis Topo-I cleavage product accumulation, plate reader; in the data active means activity above about 50%, passing the limit was not always enough
TcdB inh – inhibitors of Clostridioides difficile toxin B glycohydrolase; P18177; TcdB glycohydrolase enzymatic assay, plate reader; inhibition, % at 9.99 µM; hit rate 0.24% among 350,000; AID 652162; in the data active means inhibition above about 10%
Mtb UGM inh – blocks M. tuberculosis UGM enzyme; P9WIQ1; purified UGM, fluorescence polarization probe displacement; inhibition, % at 10 µM; hit rate 0.06% among 320,000; in the data active means inhibition above about 10%, passing the limit was not always enough
Target sequence (P9WIQ1 whole entry, looked up): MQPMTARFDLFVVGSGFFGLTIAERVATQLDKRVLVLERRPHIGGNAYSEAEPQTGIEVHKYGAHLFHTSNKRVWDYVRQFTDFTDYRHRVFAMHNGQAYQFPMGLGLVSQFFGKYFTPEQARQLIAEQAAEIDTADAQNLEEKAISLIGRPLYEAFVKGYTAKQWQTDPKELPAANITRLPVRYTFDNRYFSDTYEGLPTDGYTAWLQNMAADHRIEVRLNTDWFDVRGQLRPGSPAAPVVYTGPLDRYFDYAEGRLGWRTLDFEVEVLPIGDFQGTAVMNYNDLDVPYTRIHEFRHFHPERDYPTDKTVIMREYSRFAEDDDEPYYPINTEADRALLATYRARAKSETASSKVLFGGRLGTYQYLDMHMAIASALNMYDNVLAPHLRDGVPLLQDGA
PrP UTR inh – suppresses PrP 5' UTR mRNA reporter expression; cell-based PrP 5' UTR mRNA reporter, plate reader; inhibition, % (test concentration not listed); hit rate 0.35% among 340,000; in the data active means inhibition above about 52%; further: 0 = median of the neutral control wells
* = called active by the depositor; i = inactive; / = not tested or not shown; ! = not confirmed by another sample.

SMILES	Vc quorum ag	Y pestis TopoI	TcdB inh	Mtb UGM inh	PrP UTR inh
COc1cc(-c2cc(-c3ccccc3)nc(SCC(=O)Nc3nccs3)c2C#N)cc(OC)c1OC	-3	2	/	1	-10
CCCCCCN1C=CC=C/C1=C\C=C(C#N)C#N	-1	-2	3	16*	-13
O=C(OCCN1C(=O)c2cccc3c(N4CCOCC4)ccc(c23)C1=O)c1cccc(Cl)c1	/	/	/	25*	/
COc1ccc(C(=O)/C=C/c2ccc(O)cc2)c(O)c1CC=C(C)C	i	-39	-1	0	-25
COc1cc(/C=N/n2c(-c3ccccc3)n[nH]c2=S)ccc1O	i	0	18*	-3	-22
Cc1cc(C)cc(NS(=O)(=O)c2cccs2)c1	i	-3	4	-2	-19
COc1ccc2nc(SCC(=O)O)nc(C)c2c1	15*	11	/	0	-10
O=C(CN1CCN(Cc2ccccc2)CC1)NCc1ccc(Cl)cc1	i	0	0	2	-16
COc1ccc(S(=O)(=O)N(C)C[C@H]2Oc3c(NC(=O)CCCCCC(=O)Nc4ccccc4N)cccc3C(=O)N([C@@H](C)CO)C[C@@H]2C)cc1	/	/	0	/	/
CN1C(=O)c2cc(NC(=O)c3cccc(F)c3)ccc2OC[C@H]2O[C@H](CC(=O)NCC3CCCCC3)CC[C@@H]21	/	/	11*	/	/
O=C(OCCN1C(=O)c2ccccc2C1=O)c1cc(S(=O)(=O)N2CCOCC2)ccc1Cl	3	0	/	1	-4
Cn1cccc1/C=N/n1c(-c2ccco2)n[nH]c1=S	-2	4	/	1	-12
COc1ccc(CN2C[C@H](C)[C@@H](OC)CN(C)C(=O)c3cc(NC(=O)c4nc5ccccc5s4)ccc3OC[C@@H]2C)cc1	/	/	0	/	/
C[C@H](CO)N1C[C@H](C)[C@H](CN(C)Cc2ccc(Cl)c(Cl)c2)Oc2c(NC(=O)CCCCCC(=O)Nc3ccccc3N)cccc2C1=O	/	/	-1	/	/
CCN(CC)S(=O)(=O)c1ccc2c(c1)c(=O)c(C(=O)NCc1ccco1)cn2C	0	12	0	12*	-27
CC=Cc1ccc2n(c1=O)C[C@H]1[C@H](CO)[C@@H](C(=O)NCCC)[C@@H]2N1C(=O)c1ccccc1 (mixture of isomers)	/	/	0	/	/
O=C(O)c1ccc(-c2ccc(O)c(F)c2)cc1	i	2	18*	3	0
COc1cc2ccccc2cc1C(=O)N/N=C/c1cccs1	-6	15	13*	/	/
N#C/C(=C\C=C\c1ccccc1)c1nc(-c2ccc3c(c2)OCO3)cs1	i	-5	/	20*	-6
CCNC(=S)N(Cc1ccc2c(c1)OCO2)C1CC(=O)N(c2ccc(F)cc2)C1=O (stereo not given)	5	-9	/	3	-9
CC(C)(Oc1ccc(Cl)cc1)C(=O)NC1CC1	-1	5	11*	2	-27
COc1ccccc1CNC(=O)CCNC(=O)N1CC(=O)Nc2ccccc21	0	3	-1	-2	-13
C[N+]1(CCCCSc2ccc(O)cc2)CCCCC1	-2	-7	22*	2	-7
O=C(NC(=S)Nc1ccc(O)cc1)c1ccccc1Cl	i	7	17*	0	-44
C[C@H]1CN([C@@H](C)CO)C(=O)c2cccc(NC(=O)Nc3ccc4c(c3)OCO4)c2O[C@H]1CN(C)Cc1ccc(-c2ccccc2)cc1	/	/	-2	/	/
SMILES	Vc quorum ag	Y pestis TopoI	TcdB inh	Mtb UGM inh	PrP UTR inh
O=C(O)c1ccc(O)c(O)c1	0	-6	-21	-3	-11
COc1ccc(NC(=O)N(C)C[C@@H]2Oc3ncc(C#C[C@@H](C)O)cc3C(=O)N([C@H](C)CO)C[C@H]2C)cc1	/	/	-1	/	/
COc1cc(Cn2c(-c3ccc(O)c(OC)c3)nc3ccccc32)ccc1O	i	0	15*	4	-18
Oc1ccc(NC(=S)Nc2ccccc2)cc1	i	-2	11*!	0	-5
CC(=O)c1ccc(NC(=O)CNCC(c2ccccc2)N(C)C)cc1 (stereo not given)	i	-3	15*	-2	-9
CCOc1ccc2c(c1)C(C)=CC(C)(C)N2S(=O)(=O)c1ccc(F)cc1	i	8	0	3	14
CC(C)CN1CCN(CC#Cc2ccccc2)CC1CCO (stereo not given)	i	-8	10*	-1	-8
Cn1cc(C(=O)C(=O)NC2CCCCC2)c2ccccc21	80*	18	2	-3	-23
O=C(c1ccc(F)cc1)N1CC(=O)N2[C@H](C1)[C@@H](c1ccc(C3=CCCC3)cc1)[C@@H]2CO	/	/	0	/	/
O=C(Nc1nnc(C(F)(F)F)s1)c1ccc(Br)s1	0	3	17*	-1	-39
CN(C[C@H]1N[C@H](CO)[C@H]1c1ccc(-c2cccc(F)c2)cc1)S(C)(=O)=O	/	/	0	/	/
C[C@@H]1CCCCO[C@H](CN(C)S(=O)(=O)c2ccc(F)cc2)[C@H](C)CN([C@@H](C)CO)C(=O)c2cc(NC(=O)Nc3ccc4c(c3)OCO4)ccc2O1	/	/	1	/	/
Cc1ccc(COC(=O)c2cc([N+](=O)[O-])ccc2N2CCOCC2)cc1	0	22	1	-3	77*
CCCCC[n+]1cccc2c3ccccc3ccc21	1	0	1	0	-21
C[C@H](CO)N1C[C@H](C)[C@H](CN(C)C(=O)Nc2ccc(C(F)(F)F)cc2)Oc2ccc(NC(=O)C3CCCCC3)cc2C1=O	/	/	1	/	/
COc1ccc(CNC(=O)N(C)C[C@@H]2OCc3ccccc3-c3ccccc3C(=O)N([C@@H](C)CO)C[C@H]2C)cc1	/	/	2	/	/
Cc1cc(C=C2C(=O)c3ccccc3C2=O)c(C)n1-c1ccc(C(=O)O)cc1	i	9	27*	-2	-29
O=C(CC(c1ccccc1)c1ccccc1)Nc1ccc(O)cc1	0	-2	13*	1	-57
Cc1noc(C)c1S(=O)(=O)Nc1ccc2c(c1)C(=O)N([C@H](C)CO)C[C@H](C)[C@H](CN(C)Cc1ccc(-c3ccccc3)cc1)O2	/	/	0	/	/
O=C(c1ccc([N+](=O)[O-])cc1)N1CCN(c2cccc3[nH]ccc23)CC1	0	-17	10*	-1	-57
CNC(=O)C[C@H]1CC[C@@H]2[C@H](COc3ccc(NC(=O)Nc4ccc(C)cc4)cc3C(=O)N2C)O1	/	/	11*	/	/
COc1ccc(NC(=O)N(C)C[C@@H]2Oc3ncc(C#C[C@@H](C)O)cc3C(=O)N([C@H](C)CO)C[C@@H]2C)cc1	/	/	-2	/	/
O=C(Nc1ccccc1)c1cn2ccccc2n1	-1	-1	2	-1	31
CC12CCC(O)CC1CCC1C2CCC2(C)C(C3=CC(=O)OC3)C(O)CC12O (stereo not given)	i	-1	2	/	0
CCOC(=O)c1cnc2nc(Cc3ccccc3)[nH]n2c1=O	i	1	/	2	-21
O=C(CN1CCCCC1)Nc1ccc(Br)cc1[N+](=O)[O-]	48*	9	1	3	-23
